19 molecules from PubChem BioAssay (EPA / NIEHS) can be followed below.

As usually defined, the AC50 is the concentration at which the activity in the assay is half-maximal.

Calls of active or inactive are those of the source. How the source made its calls: active means hit-call score of the fitted dose curve at least 0.9, where 1 is the maximum; inactive means score below 0.9.

Read-out in the first assay: Actin alpha 1 (ACTA1), ACTA1 (gene 58)
As to the kind of experiment: BSK_MyoF_ACTA1: BioMAP Diversity Plus: MyoF Assay for Actin alpha 1 (ACTA1) Biomarker Activity (AID 2284244). The following applies: primary human lung fibroblasts. A digest of the protocol:
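ELISA read-out of a-SMA in primary human lung fibroblast cultures, 24 h post-dosing. Activity scored in the positive direction versus DMSO baseline.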
Take `CCOP(=S)(OCC)SCCS(=O)(=O)CC`: the outcome was inactive.

As to `CCOC(=O)/C=C(C)/C=C/C[C@@H](C)CCCC(C)C`, the AC50 was 29.6 µM (active).

Consider `CCOP(=S)(OCC)Oc1ccc(S(C)=O)cc1` (stereo unspecified), for which the outcome was inactive.

For the molecule `C(=NC1CCCCC1)=NC1CCCCC1`, the half-maximal activity concentration (AC50) was 7.21 µM (active).

As for `ClC(Cl)=C(Cl)C(Cl)=C(Cl)Cl`, the half-maximal activity concentration (AC50) is 3.97 µM (active).

`COP(=S)(OC)Oc1c(Cl)cc(C)cc1Cl`: the outcome was inactive.

With `Oc1c(I)cc(I)cc1I`, the concentration at half-maximal activity (AC50) was 20 µM (active).

In the case of `CCNc1nc(NC(C)(C)C)nc(SC)n1`, the outcome was inactive.

In the case of `COP(=S)(OC)Oc1ccc(S(=O)(=O)N(C)C)cc1`, the outcome was inactive.

On to `CCCCCCCCC(=O)NCc1ccc(O)c(OC)c1`, for which the outcome was inactive.

`CC(=O)C(Cl)C(=O)N(C)C` (stereo unspecified): the outcome was inactive.

Take `CC(C)CCCCCCOC(=O)c1ccccc1C(=O)OCCCCCCC(C)C`: the result was inactive.

In the case of `O=S(=O)(c1ccc(Cl)cc1)c1ccc(Cl)cc1`, the outcome was inactive.

As for `O=[N+]([O-])c1ccc2c3c(cccc13)CC2`, the result was inactive.

`Nc1cccc2ccccc12`: the outcome was inactive.

With `CCCCC(CC)CO[N+](=O)[O-]` (stereo unspecified), the result was inactive.

As for `COP(=S)(OC)Oc1ccc(Sc2ccc(OP(=S)(OC)OC)cc2)cc1`, the half-maximal activity concentration (AC50) is 27.4 µM (active).

Turning to `Nc1ncc([N+](=O)[O-])s1`, the result was inactive.

For `COC[C@H](C)N(C(=O)CCl)c1c(C)csc1C`, the outcome was inactive.

Read-out in the next assay: Interleukin 2 (IL2), IL2 (gene 3558)
As to the kind of experiment: BSK_BT_xIL2: BioMAP Diversity Plus: BT Assay for Interleukin 2 (IL2) Biomarker Activity (AID 2284245). The following applies: primary human B cells with PBMC. A digest of the protocol:
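Readout: supernatant IL-2 via Luminex xMAP after 24 h chemical dosing of a B cell/PBMC primary human co-culture. DMSO serves as negative control and baseline; increases in signal were fitted.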
In the case of `CCOP(=S)(OCC)SCCS(=O)(=O)CC`, the half-maximal activity concentration (AC50) was 23.9 µM (active).

Take `CCOC(=O)/C=C(C)/C=C/C[C@@H](C)CCCC(C)C`: the AC50 is 20 µM (active).

With `CCOP(=S)(OCC)Oc1ccc(S(C)=O)cc1` (stereo unspecified), the result was inactive.

As for `C(=NC1CCCCC1)=NC1CCCCC1`, the AC50 is 10.7 µM (active).

`ClC(Cl)=C(Cl)C(Cl)=C(Cl)Cl`: the result was inactive.

For the molecule `COP(=S)(OC)Oc1c(Cl)cc(C)cc1Cl`, the result was inactive.

Regarding `Oc1c(I)cc(I)cc1I`, the outcome was inactive.

Regarding `CCNc1nc(NC(C)(C)C)nc(SC)n1`, the result was inactive.

As to `COP(=S)(OC)Oc1ccc(S(=O)(=O)N(C)C)cc1`, the result was inactive.

`CCCCCCCCC(=O)NCc1ccc(O)c(OC)c1`: the outcome was inactive.

Regarding `CC(=O)C(Cl)C(=O)N(C)C` (stereo unspecified), the AC50 is 34.4 µM (active).

With `CC(C)CCCCCCOC(=O)c1ccccc1C(=O)OCCCCCCC(C)C`, the result was inactive.

On to `O=S(=O)(c1ccc(Cl)cc1)c1ccc(Cl)cc1`, for which the outcome was inactive.

In the case of `O=[N+]([O-])c1ccc2c3c(cccc13)CC2`, the result was inactive.

Take `Nc1cccc2ccccc12`: the result was inactive.

For the molecule `CCCCC(CC)CO[N+](=O)[O-]` (stereo unspecified), the outcome was inactive.

On to `COP(=S)(OC)Oc1ccc(Sc2ccc(OP(=S)(OC)OC)cc2)cc1`, for which the outcome was inactive.

Turning to `Nc1ncc([N+](=O)[O-])s1`, the result was inactive.

As for `COC[C@H](C)N(C(=O)CCl)c1c(C)csc1C`, the outcome was inactive.

Read-out in another assay: Basic fibroblast growth factor (bFGF), FGF2 (gene 2247)
As to the kind of experiment: BSK_MyoF_bFGF: BioMAP Diversity Plus: MyoF Assay for Basic fibroblast growth factor (bFGF) Biomarker Activity (AID 2284246). The following applies: primary human lung fibroblasts. A digest of the protocol:
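Primary human lung fibroblast culture, 24 h compound exposure; ELISA read-out of bFGF. Positive-direction fit vs DMSO baseline. Cytotoxicity: SRB stain (0.1% SRB, 10% TCA fixation, 560 nm) in parallel wells.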
On to `CCOP(=S)(OCC)SCCS(=O)(=O)CC`, for which the result was inactive.

As to `CCOC(=O)/C=C(C)/C=C/C[C@@H](C)CCCC(C)C`, the half-maximal activity concentration (AC50) was 32.5 µM (active).

As to `CCOP(=S)(OCC)Oc1ccc(S(C)=O)cc1` (stereo unspecified), the outcome was inactive.

In the case of `C(=NC1CCCCC1)=NC1CCCCC1`, the AC50 was 11.9 µM (active).

On to `ClC(Cl)=C(Cl)C(Cl)=C(Cl)Cl`, for which the outcome was inactive.

Consider `COP(=S)(OC)Oc1c(Cl)cc(C)cc1Cl`, for which the result was inactive.

`Oc1c(I)cc(I)cc1I`: the result was inactive.

For `CCNc1nc(NC(C)(C)C)nc(SC)n1`, the result was inactive.

For the molecule `COP(=S)(OC)Oc1ccc(S(=O)(=O)N(C)C)cc1`, the outcome was inactive.

`CCCCCCCCC(=O)NCc1ccc(O)c(OC)c1`: the result was inactive.

For `CC(=O)C(Cl)C(=O)N(C)C` (stereo unspecified), the outcome was inactive.

On to `CC(C)CCCCCCOC(=O)c1ccccc1C(=O)OCCCCCCC(C)C`, for which the outcome was inactive.

For `O=S(=O)(c1ccc(Cl)cc1)c1ccc(Cl)cc1`, the result was inactive.

For the molecule `O=[N+]([O-])c1ccc2c3c(cccc13)CC2`, the outcome was inactive.

As to `Nc1cccc2ccccc12`, the result was inactive.

For the molecule `CCCCC(CC)CO[N+](=O)[O-]` (stereo unspecified), the result was inactive.

In the case of `COP(=S)(OC)Oc1ccc(Sc2ccc(OP(=S)(OC)OC)cc2)cc1`, the outcome was inactive.

Consider `Nc1ncc([N+](=O)[O-])s1`, for which the outcome was inactive.

On to `COC[C@H](C)N(C(=O)CCl)c1c(C)csc1C`, for which the result was inactive.

Read-out in the next assay: Plasminogen activator inhibitor-1 (PAI1), SERPINE1 (gene 5054)
As to the kind of experiment: BSK_MyoF_PAI1: BioMAP Diversity Plus: MyoF Assay for Plasminogen activator inhibitor-1 (PAI1) Biomarker Activity (AID 2284256).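 On outcome: PAI-1 protein level measured by ELISA in fibroblast cultures; PAI-1 read 24 h after compound addition.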 The following applies: primary human lung fibroblasts. A digest of the protocol: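 ELISA read-out of PAI-1 from primary human lung fibroblast cultures 24 h after dosing; gain-of-signal fit versus DMSO control.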
For `CCOP(=S)(OCC)SCCS(=O)(=O)CC`, the outcome was inactive.

`CCOC(=O)/C=C(C)/C=C/C[C@@H](C)CCCC(C)C`: the half-maximal activity concentration (AC50) is 32.3 µM (active).

`CCOP(=S)(OCC)Oc1ccc(S(C)=O)cc1` (stereo unspecified): the outcome was inactive.

Turning to `C(=NC1CCCCC1)=NC1CCCCC1`, the concentration at half-maximal activity (AC50) is 7.53 µM (active).

For the molecule `ClC(Cl)=C(Cl)C(Cl)=C(Cl)Cl`, the result was inactive.

As for `COP(=S)(OC)Oc1c(Cl)cc(C)cc1Cl`, the result was inactive.

`Oc1c(I)cc(I)cc1I`: the outcome was inactive.

For the molecule `CCNc1nc(NC(C)(C)C)nc(SC)n1`, the result was inactive.

As to `COP(=S)(OC)Oc1ccc(S(=O)(=O)N(C)C)cc1`, the result was inactive.

`CCCCCCCCC(=O)NCc1ccc(O)c(OC)c1`: the result was inactive.

For `CC(=O)C(Cl)C(=O)N(C)C` (stereo unspecified), the result was inactive.

As to `CC(C)CCCCCCOC(=O)c1ccccc1C(=O)OCCCCCCC(C)C`, the outcome was inactive.

Regarding `O=S(=O)(c1ccc(Cl)cc1)c1ccc(Cl)cc1`, the result was inactive.

Turning to `O=[N+]([O-])c1ccc2c3c(cccc13)CC2`, the outcome was inactive.

For the molecule `Nc1cccc2ccccc12`, the result was inactive.

For `CCCCC(CC)CO[N+](=O)[O-]` (stereo unspecified), the outcome was inactive.

In the case of `COP(=S)(OC)Oc1ccc(Sc2ccc(OP(=S)(OC)OC)cc2)cc1`, the outcome was inactive.

In the case of `Nc1ncc([N+](=O)[O-])s1`, the outcome was inactive.

For the molecule `COC[C@H](C)N(C(=O)CCl)c1c(C)csc1C`, the outcome was inactive.
